Consider 69 compounds from ChEMBL document CHEMBL4513216, “Probing the Open Global Health Chemical Diversity Library for Multistage-Active Starting Points for Next-Generation Antimalarials” (ACS Infect Dis, 2020).

Hit rate of the full screen: of about 68,000 compounds, about 2,700 (4%) showed an effect of 50% or more. The full list was thinned out, with strong results kept by preference.

The test system of this test is Plasmodium berghei. Nature of the test: Screen against P. berghei liver stage (PbLuc), transformed with Luciferase, at 2uM. Type of test: functional, HepG2. As to conditions: tested at 2 uM.
Turning to `CN(C)CC1CN(Cc2coc(-c3ccc(Cl)cc3)n2)CCO1` (centres undefined), the INHIBITION was 35.23%.
Consider `CN(Cc1ccco1)C(=O)NCc1ccnc(SC(C)(C)C)c1`, for which the INHIBITION was found to be 53.29%.
The same measure for `CCN1CCCC(c2c(-c3ccccc3)ncn2Cc2cccnc2)C1` (centres undefined): -17.04%.
The same measure for `O=C(Cc1cnc(-c2c(Cl)cccc2Cl)s1)N1CCOCC1`: 56.75%; for `CCn1ccnc1CN1CCN(CCOc2ccc(C#N)cc2)CC1`: -12.75%.
The same measure for `CCC[C@H]1CN(S(=O)(=O)c2c(C)noc2C)C[C@@H]1N`: 51.31%; for `Cc1cnn(CC2CCCN2C(=O)c2ccc3[nH]c(=O)[nH]c3c2)c1` (centres undefined): -73.25%.
With `C=C(C)CN1CCC(c2n[nH]c(C3CC3)n2)CC1`, the INHIBITION came to 52.98%.
Turning to `Cc1cc(C[C@@H]2COC[C@H]2NCc2ccc(Cl)c(Cl)c2)on1`, the INHIBITION was -44.61%.
The same measure for `CCCNc1cc(-c2c[nH]nc2C2CCN(C(=O)C3CCC3)C2)ccn1` (centres undefined): 87.38%; for `O=C1CCCC2=C1C(c1ccccc1Cl)C1C(=O)NN=C1N2` (centres undefined): 31.66%.
The same measure for `c1ccc(CN2CCC(Cc3noc(C4CC4)n3)CC2)cc1`: 17.33%; for `CCc1nnc2n1CCN(CC(=O)Nc1cc(C)nn1C)C2`: 12.81%; for `COC(=O)CNC(=O)CSCc1nc(O)c2cc(C)sc2n1`: -2.99%.
As to `Cc1nn(CC(=O)NCCc2ccncc2)c(=O)n1Cc1ccccc1`, the INHIBITION is on record as 53.98%.
The same measure for `CSCCc1ccc(NC(=O)NC(C)Cn2cncn2)cc1` (centres undefined): 60.34%; for `Cc1cc(C[C@@H]2COC[C@@H]2NC(=O)CN2CCCC2)on1`: -56.02%.
The same measure for `Fc1ccc(CCC2CCCN(Cc3c[nH]cn3)C2)c(F)c1` (centres undefined): -20.35%.
The same measure for `O=C1NCCCCC1NCc1csc(-c2ccc(F)cc2)n1` (centres undefined): 13.91%; for `Cc1[nH]c2ccccc2c1-c1ccnc(N[C@H](CO)CC(C)C)n1`: -48.87%; for `O=C1CCC2(CCC(NCc3ccoc3)CC2)N1` (centres undefined): -29.46%.
For the compound `O=C(NCc1nnc2ccccn12)N1CCc2sccc2C1`, the INHIBITION is 30.31%.
The same measure for `Cn1ccnc1CN1CCCC2(CCN(CC3CCCO3)CC2)C1` (centres undefined): 26.46%; for `Cc1nccn1-c1ccc(=O)n(CCNC(=O)c2cccs2)n1`: -47.31%; for `CN(Cc1ccc2c(c1)OCO2)C(=O)C1CC(c2cccc(F)c2)=NO1` (centres undefined): 53.68%.
The same measure for `O=C(c1cccnc1)N1CCC2(CCN(C(=O)c3ccco3)CC2)C1`: 14.52%.
`COc1cc(OC)c(C2CC(=O)Oc3cc(C)[nH]c(=O)c32)c(OC)c1` (centres undefined): the INHIBITION came out at 14.96%.
Turning to `CCOc1cc(C)ccc1NC(=O)N(C)Cc1cnn(C)c1`, the INHIBITION was found to be 17.39%.
The same measure for `COc1ccc(CCNCc2c(C)nn(C)c2N(C)C)cc1OC`: 7.74%; for `CC(CCc1ccccc1)NC(=O)Nc1cnn(CC(N)=O)c1` (centres undefined): 41.72%; for `CSCCC(=O)NCc1cc2n(n1)CCCN(C1CCCCC1)C2`: -12.95%.
The same measure for `CC(C)C(=O)N1CC2(CCN(CC(C)(C)C)CC2)C1`: 50.72%.
The same measure for `O=C([C@@H]1COC[C@H]2CN(C3CCOCC3)C[C@H]21)N1CCCO1`: 35.15%; for `O=C1COC2(COCCN(c3ccccn3)C2)CN1c1cccc(F)c1` (centres undefined): 16.2%.
`CCOc1cc(CNC(=O)CNC(=O)CC2CCCCC2)ccn1`: the INHIBITION worked out at 9.29%.
The same measure for `CCCS(=O)(=O)c1ncc(CN2CCC(CO)CC2)n1CC1CCCO1` (centres undefined): 27.44%.
The same measure for `Cc1nc[nH]c1CN(C)CC1CCCN(CCc2ccc(Cl)cc2)C1` (centres undefined): -9.17%; for `Cc1nn(C)cc1C(=O)N1CCCn2nc(CN3CC[C@H](F)C3)cc2C1`: -11.76%; for `CC(C)(C)CC(=O)NCC(=O)Nc1ccn(Cc2ccccc2)n1`: 43.87%.
The same measure for `O=C(CCCN1CCOC1=O)Nc1cnn(-c2ccccc2Cl)c1`: -16.28%.
In the case of `C[C@H](C(=O)N1Cc2ccccc2CC2(CCCN2C)C1)c1ccccc1` (some centres undefined), the INHIBITION is 29.56%.
Take `CC(C)(Oc1ccc(F)cc1)C(=O)NCc1ccco1`: the INHIBITION is reported as 58.14%.
The same measure for `O=S(=O)(C1CC1)N1CCC2(CN(c3ncccn3)C2)C1`: -12.25%; for `O=C(Nc1ccc(F)cc1)N(CCC(F)(F)F)C[C@H](O)CO`: 5%.
For `COCCNC(=O)NCCCOC1CCCc2ccccc21` (centres undefined), the INHIBITION came out at 58.9%.
Turning to `O=C(NCc1cccnc1N1CCCCC1)c1cccs1`, the INHIBITION came to -27.83%.
The same measure for `Cc1cccc(CN2CCC(C3Nc4ccccc4S(=O)(=O)N3)CC2)n1` (centres undefined): 7.38%.
The same measure for `COc1ccccc1C(=O)N1CC(=O)N(Cc2ccco2)CC(O)C1` (centres undefined): -8.2%; for `CCc1nnc2n1CCN(CC(=O)Nc1cc(C(C)(C)C)nn1C)C2`: 54.85%; for `NC1CCc2nc(-c3cccnc3)nc(Nc3ccc(F)cc3)c2C1` (centres undefined): -13.75%.
Take `N#CCSCCCN1CCC(C(=O)N2CCCCCC2)CC1`: the INHIBITION was -28.22%.
As to `O=C(Cc1c[nH]c2ccccc12)N1CCC(Nc2ccccc2)CC1`, the INHIBITION is reported as -0.6%.
Regarding `CC1(C(=O)NCc2ccsc2)CCOCC1`, the INHIBITION is on record as 5.75%.
The same measure for `COCCSCC(=O)NCc1ccnc(N(C)C)c1`: 50.61%; for `COc1c(C2CCCN2Cc2nc(C3CC3)no2)c(C)nn1C` (centres undefined): -13.46%.
The same measure for `COC(=O)c1ccc2ccn(CC3COCCO3)c(=O)c2c1` (centres undefined): 21%; for `Cn1cc(N2CCN(c3ccc(C#N)cc3Br)CC2=O)cn1`: 42.2%.
The same measure for `CN1CCN(S(=O)(=O)c2cccc(S(=O)(=O)C3CCS(=O)(=O)C3)c2)CC1` (centres undefined): 28.43%; for `Cn1ccnc1CN1CCN(c2ccc(C#N)cc2F)CC1`: -5.15%.
With `CN1CC(=O)N(c2cnn(C)c2)CC12CCN(Cc1nccn1C)C2` (centres undefined), the INHIBITION is listed as 8.65%.
Consider `CNS(=O)(=O)c1ccc(CNC(=O)N(C)C(C)COC)cc1` (centres undefined), for which the INHIBITION was determined as -30.49%.
The same measure for `Cc1nc(N2CCCC2)nc2c1CCN(C(=O)CC1CCCC1)CC2`: 1.33%; for `N#Cc1cccc(NC(=O)N(CC(F)F)C2CC2)c1`: -73.45%; for `O=C(CCc1ccccc1F)NS(=O)(=O)c1ccc2c(c1)OCCO2`: 7.71%.
The same measure for `O=C(NC1CCCN(c2ncccn2)C1)c1ccoc1` (centres undefined): 36.98%; for `COC(=O)C(C)Sc1nnnn1C1CCOCC1` (centres undefined): -53.55%.
Turning to `COCCN(C)C(=O)c1ccc2onc(-c3coc(C)n3)c2c1`, the INHIBITION was 32.04%.
With `CN(Cc1cccc(C#N)c1)C(=O)C1CC(c2cccc(F)c2)=NO1` (centres undefined), the INHIBITION is listed as 17.47%.
The same measure for `CCN1CCN(c2ccccc2NC(=O)N(C)C2CCSC2)CC1` (centres undefined): 25.08%.
